Bioassay records as filed in PubChem.
A selection: hits, their analogues and other compounds. The true share with any hit is near 15%.
Pf growth 48h = P. falciparum growth inhibition at 48 hours (one generation) | P. falciparum luciferase growth in erythrocytes, 48 h | Potency, µM (top dose mostly 28.7 µM), for the others: top-dose activity change, negative = inhibition, usual class: inhibitors | 5.9% of 310,000 active; further: potency means the concentration at half of the fitted maximal effect; on the % scale 0 is the no-effect control and ±100 the full control effect
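Here the parasites carry a stable luciferase gene and grow inside erythrocytes in Albumax-based RPMI medium with compound for one erythrocytic cycle. Activity is scored as loss of luminescent signal.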
HCMV antiviral = human cytomegalovirus inhibition. HFF cells, HCMV-luciferase reporter, 72 h; stronger effect = lower value. activity change, negative = inhibition, % at 57.5 µM. 4.5% of 410,000 active. AID 1259415; in the data active means activity change below about -60%; inconclusive means no clear call, values can overlap the other calls; inactive means above about -39%; further: on the % scale 0 is the no-effect control and ±100 the full control effect
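HFF cells seeded 16 h at 37C, treated with compounds, infected with luciferase-reporter HCMV at MOI 1 PFU/cell; luciferase read at 72 h post infection, normalized to buffer-only and Salinomycin controls.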
SARS PLpro yeast = blocks SARS-CoV papain-like protease in a yeast assay; S. cerevisiae expressing SARS-CoV PLpro, growth rescue; Potency, µM (titrated, usually from 32.9 µM), without a hit: at the top dose activity, positive = growth rescue, usual class: activators; 0.19% of 330,000 active; AID 485353; calls by dose curve; further: potency means the concentration at half of the fitted maximal effect; 0% is about no effect; nearly all actives have a fitted effect of over 55% in size
HCV inh = blocks hepatitis C virus | Potency, µM (series often up to 41.8 µM), without a hit: at the highest dose activity change, negative = inhibition, actives largely listed as inhibitors | Huh7.5.1 HCVcc-Cre infection, luciferase reporter, 44 h | 3.4% of 340,000 active; further: potency means the concentration at half of the fitted maximal effect; on the % scale 0 is the no-effect control and ±100 the full control effect
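HCVcc-Cre virus at an moi near 0.5 was added right after compound to cells cultured 4 h from seeding (1,000 cells/well). Luciferase activity was determined 44 h later, 15 min after substrate addition at RT.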
Pf growth 96h = inhibits malaria parasite growth, 96 h | P. falciparum luciferase reporter growth, 96 h | Potency, µM (highest dose often 28.7 µM), for inactives: at the highest dose activity change, negative = inhibition, most hits filed as inhibitors | 6.9% of 320,000 active; further: potency means the concentration at half of the fitted maximal effect; on the % scale 0 is the no-effect control and ±100 the full control effect
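Parasite growth measured via integrated firefly luciferase reporter in P. falciparum. Infected erythrocytes at 2% hematocrit, 0.05% parasitemia final were treated 96 hours at 37 C under 5% CO2, and luminescence was read.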
Sm TGR inh = S. mansoni TGR enzyme inhibition | Q962Y6 | purified TGR, DTNB reduction, TNB absorbance 405 nm | Potency, µM (highest dose often 114 µM), inactives show at the highest dose activity change, negative = inhibition, hits mostly inhibitors | 3% of 360,000 active; further: potency means the concentration at half of the fitted maximal effect; on the % scale 0 is the no-effect control and ±100 the full control effect; nearly all actives have a fitted effect of over 60% in size
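Kinetic colorimetric format: TGR-catalysed, NADPH-driven DTNB reduction monitored via TNB absorbance. Enzyme dispensed at 20 nM; compound exposure 15 min at room temperature before reaction start.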
Starred values were filed as active, the others as inactive; ? = inconclusive; . = no result shown; + = active, no number; ! = not active in a repeat; [ ] = remark or other dose. Unless noted, the call rests on the fitted dose curve; in most records, active means well fitted curve in the direction sought with a large enough effect; inconclusive means small, poorly fitted or top-dose-only effect, or another doubt; inactive means no such curve, though single readings can be large; an effect the other way counts as inactive or inconclusive.

SMILES	Pf growth 48h	HCMV antiviral	SARS PLpro yeast	HCV inh	Pf growth 96h	Sm TGR inh
COc1cc(Cl)ccc1OCc1cc(C(=O)N2CCN(C)C(=O)[C@@H]2C)no1	.	70	.	.	.	.
O=C(O)c1ccccc1NS(=O)(=O)c1ccc2c3c(cccc13)C(=O)N2	13%	44	4%	10%	1%	4%
CNc1cncc(-c2ccc(OCCCN(C)C)nc2)n1	.	-11	.	.	.	.
Cc1ccc(-c2nnc(Nc3ccc(C(N)=O)cc3)c3ccccc23)cc1S(=O)(=O)NCC1CCCO1 (centres undefined)	8.3µM*	-28	8%	6%	?	-2%
CCOC(=O)C1=C(C)NC(SCC(=O)Nc2cc(C)on2)=C(C#N)C1c1cccs1 (centres undefined)	10µM*	-33	-3%	10µM*	?	-6%
Cn1c(COc2ccccc2)nnc1SCC(=O)Nc1ccc(N2CCOCC2)c(Cl)c1	?	.	-1%	-29%	4.1µM*	3%
Cc1ccccc1-c1nc(CS(=O)CC(=O)NCc2ccc3c(c2)OCO3)c(C)o1 (centres undefined)	-7%	-19	6%	0%	-19%	?
O=C(CN(c1cccc(C(F)(F)F)c1)S(=O)(=O)c1ccccc1)Nc1cccc(Cl)c1	.	-66*	.	.	.	14%
CCCCCCOc1ccc(C(=O)O)cc1	14%	7	-1%	15%	4%	5%
O=C(NC1CCCC1)C(c1ccncc1)N(C(=O)c1csnn1)c1ccccc1 (centres undefined)	17%	8	-1%	19%	5.9µM*	-5%
COc1cccc(NC(=O)c2ccccc2NS(C)(=O)=O)c1	5%	78	4%	-8%	.	3%
COc1ccc(-c2cc(=O)c3cc(OC)ccc3o2)cc1	291%	9	-2%	3%	438%	11%
COc1ccc2nc(NC(=O)CN(C)S(=O)(=O)c3cccs3)sc2c1	-22%	-72*	-6%	?	?	1%
COc1ccc(C(C)=O)cc1COC(=O)CSCC(=O)Nc1ccc(C)cc1	?	-16	-3%	0%	30%	35µM*
CN1CCN(C(=O)CCN2C(=O)/C(=C\c3ccc(Cl)cc3Cl)SC2=S)CC1	10µM*	-18	-2%	0%	3.3µM*	-13%
COc1ccc(-c2csc(NC(=O)C3CCCCN3S(=O)(=O)c3ccccc3)n2)cc1 (centres undefined)	?	-68*	0%	?	7.4µM*	4%
CC(C)(C)c1ccc(C(=O)N2CCN(CCNC(=O)C(=O)NCc3ccc(Cl)cc3)CC2)cc1	-24%	.	2%	11µM*	147%	0%
CCCc1nn(C)c2c(=O)[nH]c(-c3cc(S(=O)(=O)Nc4ccc(NC(C)=O)cc4)ccc3OCC)nc12	9.3µM*	-1	0%	?	12µM*	6%
COc1ccc(C(=O)N/N=C\c2coc3ccc(C)cc3c2=O)cc1	-10%	-27	12%	9%	-13%	-1%
COc1ccccc1/C=C/C(=O)OCC(=O)NC(=O)NC1CCCC1	.	10	-20%	-6%	.	.
CC(=O)Nc1cnc(-c2cc(C)c(O)c(C)c2)cn1	.	193	.	.	.	.
Cc1ccc(/C=N/n2c(-c3cccc(Cl)c3)n[nH]c2=S)o1	55%	5	0%	10%	17%	-2%
CCn1nnnc1SCC(=O)Nc1cc(C)on1	-15%	10	?	4%	16%	-8%
CCOC(=O)c1c(-c2ccccc2)oc2ccc(O)c(CN(C)C)c12	.	-7	-6%	-29%	?	-19%
COc1c(-c2ccc(O)c(O)c2)oc2cc(O)cc(O)c2c1=O	8%	40	2%	-8%	-2%	28µM*
SMILES	Pf growth 48h	HCMV antiviral	SARS PLpro yeast	HCV inh	Pf growth 96h	Sm TGR inh
Cc1nnc(NC(=O)c2ccc(S(=O)(=O)N3CCc4ccccc4C3)cc2)o1	-8%	-39	1%	9%	-27%	11%
COc1cccc(-c2nc(CS(=O)(=O)CC(=O)NCCc3cc(OC)ccc3OC)c(C)o2)c1	-28%	11	4%	?	13µM*	?
Clc1ccc(OCc2nc(-c3ccncc3)no2)cc1	.	6	3%	?	10µM*	-1%
CCN(CC)S(=O)(=O)c1ccc(C(=O)NNC(=O)c2cccs2)cc1	0%	-3	10%	13%	0.15µM*	-4%
CC[N+]1(CC)CC2=Cc3c(ccc4ccccc34)CC2C1 (centres undefined)	.	-40	4%	-5%	?	0%
CCCSC1=N/C(=C/c2ccsc2)C(=O)N1c1ccccc1	?	10	-1%	?	11%	-8%
CC(=O)Nc1ccc(NC(=O)c2ccc(Cl)c(S(=O)(=O)N3CCc4ccccc43)c2)cc1	.	-28	.	?	.	.
Cn1c(=O)[nH]c(=O)c2c1nc(CN1CCN(c3cccc(Cl)c3)CC1)n2CCCc1ccccc1	9.3µM*	35	1%	4%	13%	-2%
COc1ccc2ncc3c(-c4ccc(C)c(C)c4)nn(CC(=O)NC4CCCCC4)c3c2c1	.	-14	.	.	.	3%
Cc1nn2c(C)c(C(=O)NCC(C)c3ccccc3)cnc2c1-c1ccccc1 (centres undefined)	.	-8	.	.	.	0%
COc1ccc(N(C)S(=O)(=O)c2cccc(C(=O)OCC(=O)Nc3cc(C)ccc3OC)c2)cc1	.	22	.	.	.	.
COc1cc(S(=O)(=O)Nc2ccccc2C)ccc1NC(=O)c1ccncc1	-6%	-72*	2%	-23%	?	-10%
COc1cc(-c2noc(-c3ccc(N(C)C)c([N+](=O)[O-])c3)n2)cc(OC)c1OC	.	4	.	.	.	-9%
Cc1oc(-c2cccs2)nc1CS(=O)CC(=O)NCc1ccc2c(c1)OCO2 (centres undefined)	57%	-29	1%	?	33%	40µM*
O=C1c2ccccc2NC(c2cccc(O)c2)N1Cc1ccco1 (centres undefined)	0%	0	0%	-1%	?	32µM*
COc1ccc(OCCNC(=O)c2cccc(Oc3ccc(C(F)(F)F)cc3[N+](=O)[O-])c2)cc1	8%	-66*	1%	?	34%	-9%
Oc1ccc(N2CCN(c3ncnc4sc5c(c34)CCC5)CC2)cc1	?	-82*	7%	?	?	-24%
COc1cc(NC(=O)Cn2c(-c3ccccc3)cc(C(C)=O)c2C)cc(OC)c1	.	0	.	.	.	8%
